# Most compounds without a hit are left out; they make up all but 6.8% or so of the library.
# C diff HTS – inhibitors of Clostridium difficile growth. Clostridium difficile clinical isolate growth, OD600, 24 h; hits give low values. growth activity, negative = inhibition, % at 16 µg/mL (by protocol). 86,000 tested, 0.25% active. AID 1259249;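 active means mean growth activity at or below -80% and every replicate also at or below -80%; inconclusive means mean at or below -80% but some replicate above -80%; inactive means mean growth activity above -80%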;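 further: 0% = DMSO wells and -100% = levofloxacin 16 µg/mL wells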
# T cruzi growth-1 – blocks T. cruzi growth in NIH3T3 culture | T. cruzi beta-gal in NIH3T3, GalScreen luminescence, 90 h | inhibition, % at 8.34 µM | 77,000 tested, 5.9% active | AID 624255;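 active means mean inhibition above about 93%, with at least 55% of replicates each passing it, limit read from the data, passing the limit was not always enough; inconclusive means only one of those two conditions holds; inactive means neither condition holds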
# Pf Dd2 inh – P. falciparum Dd2 growth inhibition; SYBR Green, 72 h; hits give low values; activity change, % at 10 µM; 94,000 tested, 2.3% active; AID 1159554; in the data active means activity change below about -80%; inconclusive means no clear call, values can overlap the other calls
# T cruzi growth-2 – inhibitors of T. cruzi proliferation; shares compounds with T cruzi growth-1; T. cruzi beta-gal in NIH3T3, GalScreen luminescence, 90 h; inhibition, % at 8.35 µM; 5,600 tested, 72% active; AID 651739;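 active means mean replicate inhibition above about 95% and at least 55% of replicates individually reaching it, limit read from the data; inconclusive means only one of the two criteria is met; inactive means neither criterion is met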
# T cruzi growth-3 – Trypanosoma cruzi proliferation inhibition; 5,600 tested, 21% active; AID 651740; inhibition, % at 2.09 µM; shares compounds with T cruzi growth-1; T. cruzi beta-gal in NIH3T3, GalScreen luminescence, 90 h;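 active means mean inhibition above about 95%, with at least 55% of replicates also reaching it, limit read from the data; inconclusive means meets just one of the two conditions; inactive means meets neither condition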;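 further: plate controls were neutral control median for no effect and positive control median for full effect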
# NIH3T3 tox – cytotoxicity in mouse NIH/3T3 fibroblasts; shares compounds with T cruzi growth-1; NIH/3T3 viability, CellTiter-Glo ATP luminescence, 90 h; cytotoxicity (signal decrease), % at 8.35 µM; 5,600 tested, 14% active; AID 651742;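 active means mean signal decrease across replicates above about 35% based on untreated-well scatter, with enough replicates individually passing, limit read from the data; inconclusive means no rule stated though some were filed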;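 further: 0% = median of neutral control wells and 100% = median of positive control wells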
# 3T3 cytotox 2 – kills mouse NIH/3T3 fibroblasts. NIH/3T3 viability, CellTiter-Glo ATP luminescence, 90 h. shares compounds with T cruzi growth-1. inhibition, % at 24.9 µM. 5,600 tested, 56% active. AID 651744;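 active means mean loss of cell viability signal at or above a set limit, and enough replicates individually reaching it; inconclusive means meets only the mean limit or only the replicate share; inactive means meets neither condition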;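 further: 0% = median of neutral control wells and 100% = median of positive control wells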
# An asterisk follows results filed as active; ? = inconclusive; / = not tested or not shown.
SMILES,C diff HTS,T cruzi growth-1,Pf Dd2 inh,T cruzi growth-2,T cruzi growth-3,NIH3T3 tox,3T3 cytotox 2
C[C@@H]1CN([C@@H](C)CO)C(=O)c2cc(NC(=O)Nc3ccc(F)cc3)ccc2O[C@@H](C)CCCCO[C@H]1CN(C)C(=O)c1ccccc1,7,68,54,/,/,/,/
Cc1ccc(S(=O)(=O)N[C@H]2CC[C@H](CC(=O)NCCN3CCCCC3)O[C@@H]2CO)cc1,2,-6,9,/,/,/,/
COc1ccc(C#Cc2ccc([C@H]3[C@H]4CN(Cc5ccccc5F)CCCCN4[C@H]3CO)cc2)cc1,0,5,-35,/,/,/,/
CN1c2ccc(-c3ccccc3)cc2[C@H]2[C@H](CCN2C(=O)Cc2cccnc2)[C@@H]1CO,-7,107*,9,111*,97*,-24,-13
CCC(=O)N1CCC2(CC1)CN(S(C)(=O)=O)[C@H](CO)c1c2c2ccc(OC)cc2n1C,-2,/,26,/,/,/,/
C[C@H]1CN([C@@H](C)CO)C(=O)c2cccc(NC(=O)Nc3ccc(C(F)(F)F)cc3)c2O[C@@H]1CN(C)S(=O)(=O)c1ccc(F)cc1,-2,90,-17,/,/,/,/
COc1ccc(NC(=O)Nc2ccc3c(c2)C(=O)N([C@H](C)CO)C[C@H](C)[C@H](CN(C)Cc2ccc4c(c2)OCO4)OCCCC[C@H](C)O3)cc1,2,?,-68,98*,99*,9,103*
C[C@@H]1CN([C@@H](C)CO)C(=O)c2cc(NC(=O)C3CCCCC3)ccc2O[C@@H](C)CCCCO[C@H]1CN(C)S(=O)(=O)c1cn(C)cn1,3,2,10,/,/,/,/
C[C@@H]1CN([C@@H](C)CO)S(=O)(=O)c2ccc(C#Cc3ccccn3)cc2O[C@@H]1CN(C)Cc1cccc(F)c1,0,119*,-31,108*,?,31,21
C[C@@H]1CCCCO[C@H](CN(C)Cc2ccccc2)[C@H](C)CN([C@@H](C)CO)C(=O)c2cc(NS(C)(=O)=O)ccc2O1,2,56,-31,/,/,/,/
CCCC#Cc1ccc2c(c1)O[C@H](CN(C)C(=O)c1ccccc1F)[C@@H](C)CN([C@H](C)CO)S2(=O)=O,18,111*,-78,110*,84,-19,8
C[C@@H]1CN([C@H](C)CO)S(=O)(=O)c2ccc(-c3ccncc3)cc2O[C@H]1CN(C)C(=O)C1CCC1,/,103*,-2,89,29,18,42*
COc1ccccc1C#Cc1ccc([C@@H]2[C@H](C#N)N(C(=O)C3CCC3)[C@H]2CO)cc1,3,?,-52,103*,111*,31,28*
CC(C)NC(=O)Nc1ccc2c(c1)CC(=O)N([C@H](C)CO)C[C@@H](C)[C@@H](CN(C)S(=O)(=O)c1ccc(Cl)cc1)O2,12,113,6,/,/,/,/
C[C@H](CO)N1C[C@H](C)[C@H](CN(C)Cc2ccc(Cl)c(Cl)c2)OCCCC[C@H](C)Oc2ccc(NC(=O)Nc3ccc(F)cc3)cc2C1=O,/,100*,-12,83,108*,14,55*
COCC(=O)N1CC2(CN(Cc3nccs3)C2)c2c(n(C)c3cc(OC)ccc23)[C@H]1CO,-10,/,-40,/,/,/,/
COc1ccc(CN(C)C[C@H]2OCCCC[C@@H](C)Oc3ccc(NC(=O)Nc4ccc5c(c4)OCO5)cc3C(=O)N([C@H](C)CO)C[C@H]2C)cc1,/,106*,-71,106*,83,1,64*
C[C@@H]1CN([C@H](C)CO)C(=O)Cc2cc(NC(=O)CCCCCC(=O)Nc3ccccc3N)ccc2O[C@@H]1CN(C)Cc1ccc(-c2ccccc2)cc1,4,75,-44,/,/,/,/
C[C@H](NC(=O)C[C@H]1C[C@@H]2c3cc(NC(=O)Nc4ccc(C(F)(F)F)cc4)ccc3O[C@@H]2[C@H](CO)O1)c1ccccc1,12,?,-26,102*,12,48*,71*
CNC(=O)C[C@H]1CC[C@H]2[C@H](COc3ccc(NC(=O)c4ccc5c(c4)OCO5)cc3C(=O)N2C)O1,1,21,2,/,/,/,/
C[C@@H]1CN([C@H](C)CO)S(=O)(=O)c2ccc(C#Cc3ccc(F)cc3)cc2O[C@H]1CN(C)S(C)(=O)=O,5,97*,-72,98*,38,?,55*
COc1ccc(S(=O)(=O)N(C)C[C@H]2Oc3cc(C#CC4CCCC4)ccc3S(=O)(=O)N([C@H](C)CO)C[C@H]2C)cc1,6,45,-51,/,/,/,/
O=C(Nc1ccccc1)N1C[C@@H]2[C@H](c3ccccc31)[C@@H](CO)N2C(=O)Cc1ccccn1,-6,21,-8,/,/,/,/
C[C@@H]1CN([C@@H](C)CO)C(=O)Cc2cc(NC(=O)C3CCCCC3)ccc2O[C@@H]1CN(C)S(=O)(=O)c1cccs1,-1,1,21,/,/,/,/
C[C@H](CO)N1C[C@H](C)[C@H](CN(C)Cc2ccccc2)Oc2ccc(N(C)C)cc2CC1=O,7,-19,48,/,/,/,/
SMILES,C diff HTS,T cruzi growth-1,Pf Dd2 inh,T cruzi growth-2,T cruzi growth-3,NIH3T3 tox,3T3 cytotox 2
C[C@H](CO)N1C[C@H](C)[C@H](CN(C)C(=O)NC2CCCCC2)Oc2cc(C#Cc3cccc(F)c3)ccc2S1(=O)=O,-6,/,-61,/,/,/,/
O=S(=O)(Cc1ccccc1)N1CCCCN2[C@@H](CO)[C@@H](c3ccc(-c4cccnc4)cc3)[C@@H]2C1,-11,89,-53,/,/,/,/
CCCNC(=O)N(C)C[C@H]1Oc2cc(C#CCC(C)C)ccc2S(=O)(=O)N([C@H](C)CO)C[C@H]1C,-5,78,-14,/,/,/,/
CC(C)NC(=O)N1[C@H](CO)[C@H](c2ccc(C#CC3CCCCC3)cc2)[C@@H]1C#N,-5,107*,-32,98*,116*,30,54*
C[C@@H]1CCCCO[C@H](CN(C)C(=O)Cc2ccccc2)[C@@H](C)CN([C@H](C)CO)C(=O)c2cc(NS(=O)(=O)c3ccccc3)ccc2O1,/,/,-12,/,/,/,/
COc1ccc(NC(=O)Nc2cccc3c2O[C@@H](CN(C)Cc2ccc(C(=O)Nc4ccccc4N)cc2)[C@H](C)CN([C@H](C)CO)C3=O)cc1,-3,?,-70,94,86,14,65*
C[C@H](CO)N1C[C@H](C)[C@H](CN(C)C(=O)C2CC2)Oc2ncc(C#Cc3cccc(F)c3)cc2C1=O,3,61,-18,/,/,/,/
Cc1ccc(S(=O)(=O)N(C)C[C@@H]2Oc3cc(C#CC4CCCC4)ccc3S(=O)(=O)N([C@@H](C)CO)C[C@H]2C)cc1,15,127*,-69,101*,99*,46*,77*
Cc1ccccc1-c1ccc([C@@H]2[C@@H](CO)N3CCCCN(C(=O)NC4CCCC4)C[C@H]23)cc1,23,95,9,/,/,/,/
COc1ccc(S(=O)(=O)Nc2ccc3c(c2)C(=O)N([C@@H](C)CO)C[C@@H](C)[C@H](CN(C)S(=O)(=O)c2ccc(Cl)cc2)OCCCC[C@H](C)O3)cc1,1,100*,-64,108*,90,-1,3
C[C@H](CO)N1C[C@H](C)[C@H](CN(C)C(=O)c2cccc(F)c2)Oc2cc(C#CC3CCCC3)ccc2S1(=O)=O,/,123*,-65,103*,78,5,103*
COc1cccc(NC(=O)N(C)C[C@@H]2Oc3cc(-c4ccccc4OC)ccc3S(=O)(=O)N([C@H](C)CO)C[C@@H]2C)c1,-8,/,-42,/,/,/,/
